Experimental data: PubChem BioAssay (NCATS)
Results filed as inconclusive are left out. Entries that show only a call come without a potency. Active and inactive are the calls of the source. Calls come from the whole dose curve; as a rule, active = well fitted curve in the direction sought with a large enough effect; inconclusive = small, poorly fitted or top-dose-only effect, or another doubt; inactive = no such curve, though single readings can be large; an effect the other way counts as inactive or inconclusive.

Test system: not listed separately
Assay: qHTS to identify inhibitors of the type 1 interferon - major histocompatibility complex class I in skeletal muscle: primary screen against the NCATS Mechanism Interrogation Plate v5.0 (MIPE) Libary (AID 1347411); note: nearly all actives have a fitted effect of over 65% in size; note: potency is the fitted concentration of half-maximal effect
Details: iHSKM cells + IFN-b, HiBiT-tagged MHC-I luminescence, 24 h; series mostly up to 45.8 µM
Method in brief: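 IFN-beta-driven (4 ng/ml) HLA-B-HiBit expression in CRISPR-tagged C25cl48 myoblasts; compounds 11-pt, 1:3, max 46 uM, 24 hr exposure; lytic NanoLuc complementation luminescence.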

| SMILES | Potency |
| --- | --- |
| CC(=O)NCCCS(=O)(=O)O | inactive |
| C=CC[N+]1([C@H]2C[C@H]3[C@@H]4CC[C@H]5C[C@H](O)[C@@H](N6CCOCC6)C[C@]5(C)[C@H]4CC[C@]3(C)[C@H]2OC(C)=O)CCCC1 | inactive |
| CC[C@H](CC[C@@H](C)[C@H]1CC[C@H]2[C@@H]3CC=C4C[C@@H](O)CC[C@]4(C)[C@H]3CC[C@]12C)C(C)C | inactive |
| CC[C@H]1OC(=O)[C@H](C)[C@@H](O[C@H]2C[C@@](C)(OC)[C@@H](O)[C@H](C)O2)[C@H](C)[C@@H](O[C@@H]2O[C@H](C)C[C@H](N(C)C)[C@H]2O)[C@](C)(O)C[C@@H](C)CN(C)[C@H](C)[C@@H](O)[C@]1(C)O | inactive |
| CCC[C@@H]1C[C@@H](C(=O)N[C@@H]([C@H]2O[C@H](SC)[C@H](O)[C@@H](O)[C@H]2O)[C@H](C)Cl)N(C)C1 | inactive |
| CCCCC[C@H](O)/C=C/[C@H]1[C@H](O)CC(=O)[C@@H]1CCCCCCC(=O)O | inactive |
| Oc1ccc(/C=C/c2cc(O)cc(O)c2)cc1 | inactive |
| C[C@H]1O[C@@H](O[C@H]2[C@@H](O)C[C@H](O[C@H]3[C@@H](O)C[C@H](O[C@H]4CC[C@@]5(C)[C@H](CC[C@@H]6[C@@H]5C[C@@H](O)[C@]5(C)[C@@H](C7=CC(=O)OC7)CC[C@]65O)C4)O[C@@H]3C)O[C@@H]2C)C[C@H](O)[C@@H]1O | 0.037 µM (active) |
| CC(C)Cc1ccc([C@@H](C)C(=O)NS(C)(=O)=O)cc1 | inactive |
| COc1ccc([C@@H]2CC(=O)c3c(O)cc(O[C@@H]4O[C@H](CO[C@@H]5O[C@@H](C)[C@H](O)[C@@H](O)[C@H]5O)[C@@H](O)[C@H](O)[C@H]4O)cc3O2)cc1O | inactive |
| CN[C@@H]1[C@@H](O)[C@@H](O[C@@H]2[C@@H](O)[C@H](O[C@H]3O[C@H](CN)[C@@H](O)[C@H](O)[C@H]3O)[C@@H](N)C[C@H]2NC(=O)C(O)CN)OC[C@]1(C)O (stereo partly specified) | inactive |
| CNC(=O)[C@H](Cc1c[nH]c2ccccc12)NC(=O)[C@@H](CC(=O)NO)CC(C)C | inactive |
| C=C1[C@H](CO)[C@@H](O)C[C@@H]1n1cnc2c(=O)[nH]c(N)nc21 | inactive |
| NC[C@H]1O[C@H](O[C@H]2[C@H](O)[C@@H](O[C@H]3O[C@H](CO)[C@@H](O)[C@H](N)[C@H]3O)[C@H](N)C[C@@H]2N)[C@H](N)C[C@@H]1O | inactive |
| CO[C@H]1O[C@@H]2O[C@@]3(C)CC[C@H]4[C@H](C)CC[C@@H]([C@H]1C)[C@@]24OO3 | inactive |
| COc1cc(C)c(/C=C/C(C)=C/C=C/C(C)=C/C(=O)O)c(C)c1C | inactive |

Target: Protein phosphatase 1D (Homo sapiens) (UniProt O15297)
Assay: RapidFire Mass Spectrometry qHTS Assay for Modulators of WT P53-Induced Phosphatase 1 (WIP1) (AID 1347424)
Details: WIP1 dephosphorylation of phosphopeptide, RapidFire MS; series mostly up to 63 µM
Method in brief: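 RapidFire MS readout of dephosphorylated VEPPL-S-QETFS product, with 1 uM isotope-labelled peptide standard. Reaction: 10 nM WIP1, 2 uM phosphopeptide substrate, 5 min, room temperature, after 1 h compound preincubation; stopped with 0.5% formic acid.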

Sequence of Protein phosphatase 1D (Homo sapiens) (O15297 whole entry, looked up): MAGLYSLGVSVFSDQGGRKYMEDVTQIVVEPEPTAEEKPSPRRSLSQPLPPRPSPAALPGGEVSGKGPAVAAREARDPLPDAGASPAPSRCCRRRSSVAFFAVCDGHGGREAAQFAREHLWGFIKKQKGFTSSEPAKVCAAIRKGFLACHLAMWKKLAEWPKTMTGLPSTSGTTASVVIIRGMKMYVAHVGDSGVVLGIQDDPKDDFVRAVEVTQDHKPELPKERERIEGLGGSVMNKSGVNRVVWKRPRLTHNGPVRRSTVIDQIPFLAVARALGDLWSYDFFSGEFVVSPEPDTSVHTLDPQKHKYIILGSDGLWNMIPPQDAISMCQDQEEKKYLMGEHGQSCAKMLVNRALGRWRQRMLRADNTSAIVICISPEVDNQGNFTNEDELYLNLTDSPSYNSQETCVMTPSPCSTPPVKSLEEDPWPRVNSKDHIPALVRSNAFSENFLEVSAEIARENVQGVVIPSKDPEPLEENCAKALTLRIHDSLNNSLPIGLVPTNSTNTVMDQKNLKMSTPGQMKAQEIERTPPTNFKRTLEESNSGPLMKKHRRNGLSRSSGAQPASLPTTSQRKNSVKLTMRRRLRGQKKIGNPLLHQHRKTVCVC

| SMILES | outcome |
| --- | --- |
| O=C1c2ccccc2C(=O)c2c1ccc(O)c2O | inactive |
| Nc1ccc(N=Nc2ccccc2)c(N)n1 | inactive |
| Oc1ccc(/C=C/c2cc(O)cc(O)c2)cc1 | inactive |
| CN(C)CCCSc1ccccc1NC(=O)/C=C/c1ccccc1 | inactive |
| O=C(O)CCC(=O)c1ccc(-c2ccccc2)cc1 | inactive |
| COc1ccc2nc(NC(=O)Nc3ccccc3)sc2c1 | inactive |
| O=C(OCc1ccccc1)c1ccc(O)cc1 | inactive |
| CC(=O)Oc1cccc2c1C(=O)c1c(OC(C)=O)cc(C(=O)O)cc1C2=O | inactive |

Target: Protein phosphatase 1D (Homo sapiens) (UniProt O15297)
Assay: Rhodamine-PBP qHTS Assay for Modulators of WT P53-Induced Phosphatase 1 (WIP1) (AID 1347425)
Details: recombinant WIP1, Rhodamine-PBP phosphate fluorescence, real-time; series mostly up to 57.5 µM
Source text: Assay Provider (PI): Nathan Coussens Ph.D.
National Center for Advancing Translational Sciences (NCATS), Rockville, MD
National Institute of Health (NIH), Bethesda, Maryland
WT P53-Induced Phosphatase 1 (WIP1) is a member of the magnesium-dependent serine/threonine protein phosphatase (PPM) family and is induced by P53 in response to DNA damage. In several human cancers, the WIP1 protein is overexpressed, which is generally associated with a worse prognosis. Although WIP1 is an attractive therapeutic target, no potent, selective, and bioactive small-molecule modulator with favorable pharmacokinetics has been reported. Phosphatase enzymes are among the most challenging targets for small molecules because of the difficulty of achieving both modulator selectivity and bioavailability. Another major obstacle has been the availability of robust and physiologically relevant phosphatase assays that are suitable for high-throughput screening.
Here, we describe two orthogonal biochemical WIP1 activity assays that utilize phosphopeptides from native WIP1 substrates. We optimized a RapidFire MS assay to quantify the enzymatically dephosphorylated peptide reaction product in a 384-well format. Additionally, a redshifted Rhodamine-PBP fluorescence assay was optimized in a 1,536-well format to enable real-time WIP1 activity measurements through the detection of the orthogonal reaction product, Pi. We validated these two optimized assays by quantitative high-throughput screening against the National Center for Advancing Translational Sciences (NCATS) Pharmaceutical Collection and used secondary assays to confirm and evaluate inhibitors identified in the primary screen.
SEQUENCE No. (e.g., 1, 2, 3, etc.); […] (e.g., Cells, Incubation, Reagent, etc.); VALUE; DESCRIPTION
1; Reagent; 3 uL; WIP1 (6.7 nM), Rh-PBP (13.3 uM), columns 1-48
3; Library Compounds; 23 nL; NCATS Pharmaceutical Collection, column 5-48
4; Control Compounds; DMSO in column 2, GSK2830371 (57.5 uM, final) in 3-fold serial dilutions in column 3, GSK2830371 (1.15 uM, final) in column 4
5; Time; 1 hr; incubation
6; Detection; fluorescence (f0); ViewLux, excitation filter = 525 nm, emission filter = 598 nm
7; Reagent; 1 uL; VEPP-pS-QETFS (40 uM), columns 2-48
8; Detection; fluorescence (f1); ViewLux, excitation filter = 525 nm, emission filter = 598 nm
NOTES (numbers refer to sequence above)
1 & 2; Black medium binding Greiner 1536-well plates (# 789176-F); assay buffer: 50 mM Tris-HCl pH 7.5, 30 mM MgCl2, 1mM TCEP, 0.1 mM EGTA, 75 ug/mL BSA; dispensed with a BioRaptr liquid handler (Beckman Coulter).
3 & 4; Kalypsys pintool (equipped with 1536 pinhead, Wako USA) transfer. Tip wash sequence: DMSO, methanol, 3 sec vacuum dry.
5; Room temperature incubation.
7; VEPPL-pS-QETFS in assay buffer dispensed with a BioRaptr; final reaction conditions: 5 nM WIP1, 10 uM VEPPL-pS-QETFS, 10 uM Rh-PBP, 50 mM Tris-HCl pH 7.5, 30 mM MgCl2, 1 mM TCEP, 0.1 mM EGTA, 75 ug/mL BSA.
8; Measurement taken at 1 min intervals for 11 min. Delta readout = f1 - f0.

| SMILES | outcome |
| --- | --- |
| O=C1c2ccccc2C(=O)c2c1ccc(O)c2O | inactive |
| Nc1ccc(N=Nc2ccccc2)c(N)n1 | inactive |
| CN(C)CCCSc1ccccc1NC(=O)/C=C/c1ccccc1 | inactive |
| O=C(O)CCC(=O)c1ccc(-c2ccccc2)cc1 | inactive |
| O=C(OCc1ccccc1)c1ccc(O)cc1 | inactive |
| CC(=O)Oc1cccc2c1C(=O)c1c(OC(C)=O)cc(C(=O)O)cc1C2=O | inactive |

Test system: not listed separately
Assay: Primary qHTS for inhibitors of La Crosse Virus (LACV) - induced cell death in SH-SY5Y cells (AID 1508616);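 note: top concentration of the series differs between compounds; higher means more rescue of cells from virus-induced death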
Details: SH-SY5Y LACV cytopathicity rescue, ATP luminescence, 6 d; series mostly up to 4.29 µM
Method in brief: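 Screening measures cell viability in LACV-infected SH-SY5Y cultures. Compound was added before virus (0.01 MOI), and ATP was detected by luminescence 6 days later.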

| SMILES | outcome |
| --- | --- |
| O=C1c2ccccc2C(=O)c2c1ccc(O)c2O | inactive |
| Nc1ccc(N=Nc2ccccc2)c(N)n1 | inactive |
| Oc1ccc(/C=C/c2cc(O)cc(O)c2)cc1 | inactive |
| CN(C)CCCSc1ccccc1NC(=O)/C=C/c1ccccc1 | inactive |
| O=C(O)CCC(=O)c1ccc(-c2ccccc2)cc1 | inactive |
| COc1ccc2nc(NC(=O)Nc3ccccc3)sc2c1 | inactive |
| O=C(OCc1ccccc1)c1ccc(O)cc1 | inactive |
| CC(=O)Oc1cccc2c1C(=O)c1c(OC(C)=O)cc(C(=O)O)cc1C2=O | inactive |

Target: Calcium and integrin-binding protein 1 (Homo sapiens) (UniProt Q99828)
Assay: Primary qHTS for Identification of Calcium Integrin Binding Protein 1 (CIB1) Competitor (AID 1508620); note: potency is the fitted concentration of half-maximal effect
Details: CIB1-GST / FITC-alphaIIb peptide fluorescence polarization; series mostly up to 114 µM
Method in brief: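 Fluorescence polarization competition: GST-tagged CIB1 (1 uM final) preincubated with compound 15 min at room temperature, then FITC-labelled alphaIIb peptide (100 nM final) added. After 15 min at room temperature, polarization read at Ex 480/Em 540.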

Sequence of Calcium and integrin-binding protein 1 (Homo sapiens) (Q99828 whole entry, looked up): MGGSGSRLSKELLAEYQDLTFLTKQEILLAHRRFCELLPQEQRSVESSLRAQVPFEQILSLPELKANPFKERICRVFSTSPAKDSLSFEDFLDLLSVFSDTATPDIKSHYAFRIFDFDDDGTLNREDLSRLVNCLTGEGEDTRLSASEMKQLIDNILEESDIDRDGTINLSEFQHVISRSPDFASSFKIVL

| SMILES | Potency |
| --- | --- |
| O=C1c2ccccc2C(=O)c2c1ccc(O)c2O | 35.5 µM (active) |
| CC(C)(C)c1ccc(CN2CCN(C(c3ccccc3)c3ccc(Cl)cc3)CC2)cc1 (stereo unspecified) | inactive |
| O=C(O)Cc1cc(I)c(Oc2ccc(O)c(I)c2)c(I)c1 | inactive |
| CCN(CC)CCOCCOC(=O)C(CC)(CC)c1ccccc1 | inactive |
| Oc1ccc(/C=C/c2cc(O)cc(O)c2)cc1 | inactive |
| C[C@H]1O[C@@H](O[C@H]2[C@@H](O)C[C@H](O[C@H]3[C@@H](O)C[C@H](O[C@H]4CC[C@@]5(C)[C@H](CC[C@@H]6[C@@H]5C[C@@H](O)[C@]5(C)[C@@H](C7=CC(=O)OC7)CC[C@]65O)C4)O[C@@H]3C)O[C@@H]2C)C[C@H](O)[C@@H]1O | inactive |
| CC1CC(OC(=O)C(O)c2ccccc2)CC(C)(C)C1 (stereo unspecified) | inactive |
| C=C1CC[C@H](O)CC1=C/C=C1\CCC[C@]2(C)[C@@H]([C@H](C)/C=C/[C@H](C)C(C)C)CC[C@@H]12 | inactive |
| COc1ccc(C[C@H](C)NC[C@@H](O)c2ccc(O)c(NC=O)c2)cc1 | inactive |
| CO[C@H]1C[C@@H]2CC[C@@H](C)[C@@](O)(O2)C(=O)C(=O)N2CCCC[C@H]2C(=O)O[C@H]([C@H](C)C[C@@H]2CC[C@@H](OC(=O)C(C)(CO)CO)[C@H](OC)C2)CC(=O)[C@H](C)/C=C(\C)[C@@H](O)[C@@H](OC)C(=O)[C@H](C)C[C@H](C)/C=C/C=C/C=C/1C | inactive |
| CN(C)CCCSc1ccccc1NC(=O)/C=C/c1ccccc1 | inactive |
| C/C(=C\C(=O)OCCCCCCCCC(=O)O)C[C@@H]1OC[C@H](C[C@@H]2O[C@H]2[C@@H](C)[C@H](C)O)[C@@H](O)[C@H]1O | inactive |
| C=C1[C@H](CO)[C@@H](O)C[C@@H]1n1cnc2c(=O)[nH]c(N)nc21 | inactive |
| C[C@]12CC[C@@H]3c4ccc(OC(=O)c5ccccc5)cc4CC[C@H]3[C@@H]1CC[C@@H]2O | inactive |
| O=C(O)CCC(=O)c1ccc(-c2ccccc2)cc1 | inactive |
| COc1ccc2nc(NC(=O)Nc3ccccc3)sc2c1 | inactive |
| O=C(OCc1ccccc1)c1ccc(O)cc1 | inactive |
| CC(=O)Nc1ccc(NC(=S)NC(=O)c2ccc(C(C)(C)C)cc2)cc1 | inactive |
